# Data reported in PubChem BioAssay (Tox21).
# Inconclusive results are not listed. Where a call stands in place of a potency, no number is given. Calls of active or inactive are those of the source. Calls follow the shape of the full dose curve.
# Experiment: p53 small molecule agonists, cell-based qHTS assay with human liver microsomes: qHTS cell viability counter screen (AID 1963579); also: nearly all actives have a fitted effect of over 45% in size
# Settings: p53RE-bla HCT-116 viability, ATP luminescence, 16 h, HLM; series mostly up to 66 µM
# Description: National Center for Advancing Translational Sciences [NCATS]
# Division of Preclinical Innovation [DPI]
# U.S. Environmental Protection Agency [EPA]
# National Institutes of Environmental Health Sciences [NIEHS]
# National Toxicology Program [NTP]
# U.S. Food and Drug Administration [FDA]
# p53, a tumor suppressor protein, is activated following cellular insult, including DNA damage and other cellular stresses. The activation of p53 regulates cell fate by inducing DNA repair, cell cycle arrest, apoptosis, or cellular senescence. The activation of p53, therefore, is a good indicator of DNA damage and other cellular stresses. […] The activation of the reporter gene under culture conditions can be detected by fluorescence intensity. This cell line was used to screen the Tox21 10K compound library in the condition of presence of human liver microsomes and to identify agonists that activate the p53 signaling pathway after in vitro metabolic activation (Ooka et al., Archive of Toxicology 96:1975-1987, 2022).
# Tox21 Assay Protocol Summary:
# The p53RE-bla cells were dispensed at 4,000cells/3ul/well in 1536-well black-clear bottom plates. After the assay plates were incubated at 37 C, 5% CO2 incubator for 5 hours, 23 nL of compounds dissolved in DMSO, positive controls or DMSO only was transferred to the assay plate. Following compound addition, 3 uL of human liver microsomes (XenoTech, Kansas City, KS) at final concentration of 0.5 mg/mL and 1uL of B-Nicotinamide adenine dinucleotide 2'-phosphate (NADPH) at final concentration of 0.5 mg/mL were transferred to the assay plate. The plates were incubated at 37 C for 16 hours. 1 uL of LiveBLAzer detection mixture was added to each well and the plates were incubated at room temperature in the dark for 2 h. Fluorescence intensity at 460 and 530 nm emission and 405 nm excitation were measured by an Envision plate reader. For cell viability readout that measures cytotoxicity, 4 ul/well of CellTiter-Glo reagent was added into the assay plates using a Flying Reagent Dispenser. After 30 min incubation at room temperature, the luminescence intensity in the plates was measured using a ViewLux plate reader.
row,SMILES,Potency
1,C[C@H](CN1CCCC1)C(=O)c1ccc(C(F)(F)F)cc1,inactive
2,CN(C)CCCN1c2ccccc2Sc2ccccc21,inactive
3,CCN(CC)CCNC(=O)COc1ccc(Cl)cc1,inactive
4,C=COC(=O)C(C)(CC)CCC(C)C (stereo not given),inactive
5,CCOC(=O)CC#N,inactive
6,CC[C@@H](CO)NCCN[C@@H](CC)CO,inactive
7,Oc1c(I)cc(I)c2cccnc12,inactive
8,C[C@@H]1C[C@H]2[C@@H]3CCC4=CC(=O)C=C[C@]4(C)[C@@]3(F)[C@@H](O)C[C@]2(C)[C@@]1(O)C(=O)COP(=O)(O)O,inactive
9,CCCCN(CCCC)CCCOC(=O)c1ccc(N)cc1,inactive
10,Nc1cc(C(=O)O)c(O)c(S(=O)(=O)O)c1,inactive
11,CC(COC(C)(C)C)OCCCO (stereo not given),inactive
12,CC(C)(O)CCc1ccccc1,inactive
13,CC(C)CC(=O)C1C(=O)c2ccccc2C1=O,inactive
14,C=C(C)C(=O)OCC(C)(C)COC(=O)C(=C)C,inactive
15,CC(=O)OCC(C)C,inactive
16,CCOC(=O)C(Br)c1ccccc1 (stereo not given),inactive
17,CCCCCCCCCC(=O)N(C)C,inactive
18,NS(=O)(=O)c1cc(C2(O)NC(=O)c3ccccc32)ccc1Cl (stereo not given),inactive
19,O=CN1CCOCC1,inactive
20,Nc1nc(-c2ccccc2)c(Br)c(=O)[nH]1,inactive

row,SMILES,Potency
1,CCCCCCCCCCCCCCBr,inactive
2,CC(=O)[C@@]1(O)CC[C@H]2[C@@H]3C[C@H](C)C4=CC(=O)CC[C@]4(C)[C@H]3CC[C@@]21C,inactive
3,CCCCCCCCCCC(=O)O,inactive
4,CCOC(=O)c1ccc(NC(=O)CN2CCCCC2)cc1,inactive
5,CCCCCCCCCCCCCCC1CO1 (stereo not given),inactive
6,CC(=O)OC1CCCCC1,inactive
7,CC(C(O)c1ccc(O)cc1)N1CCC(Cc2ccccc2)CC1 (stereo not given),inactive
8,CC(C)C[P+](C)(CC(C)C)CC(C)C,inactive
9,O=C(Oc1ccccc1C(=O)O)c1ccccc1O,inactive
10,NC(=O)CC[C@@H]1NC(=O)[C@H](Cc2ccccc2)NC(=O)[C@H](Cc2ccc(O)cc2)NC(=O)CCSSC[C@@H](C(=O)N2CCC[C@H]2C(=O)N[C@@H](CCCN=C(N)N)C(=O)NCC(N)=O)NC(=O)[C@H](CC(N)=O)NC1=O,inactive
11,C=C(C)C(=O)OCC(O)CO (stereo not given),inactive
12,CCC1NC(=O)c2cc(S(N)(=O)=O)c(Cl)cc2N1 (stereo not given),inactive
13,CCCCC(CC)(CO)CO,inactive
14,CCOCCOCCOC(C)=O,inactive
15,CCCCc1nc2cccnc2n1Cc1ccc(-c2ccccc2-c2nnn[nH]2)cc1,inactive
16,COC(=O)C1=C(C)NC(C)=C(C(=O)OCCN2CCN(C(c3ccccc3)c3ccccc3)CC2)C1c1cccc([N+](=O)[O-])c1 (stereo not given),inactive
17,CCOC(=O)OCC/C(SC(=O)OCC)=C(\C)N(C=O)Cc1cnc(C)nc1N,inactive
18,Cc1cc(C)n(CO)n1,inactive
19,O=[N+]([O-])c1ccc(F)c(Cl)c1,inactive
20,CCO[Si](CCCCl)(OCC)OCC,inactive
